Bioassay records: PubChem, National Center for Advancing Translational Sciences (NCATS)
In the library only some 5.8% were active in any assay of this set; here they are far more common.
MCF10A rereplic: DNA re-replication induction in MCF 10a cells | Potency, µM (series often up to 46.1 µM), for the others: at the highest dose activity, positive = re-replication, hits mostly activators | MCF 10A DNA re-replication, Hoechst nuclear intensity, 48 h | AID 624296 | hit rate 2.9% among 350,000; further: % of control where 0% means no effect; nearly all actives have a fitted effect of over 50% in size
12-LOX inh: ALOX12 (human) lipoxygenase inhibition; purified 12hLO, xylenol orange hydroperoxide absorbance; Potency, µM (top dose mostly 108 µM), without a hit: at the top dose activity change, negative = inhibition, hits mostly inhibitors; hit rate 1.1% among 580,000; further: on the % scale 0 is the no-effect control and ±100 the full control effect
Target sequence (P18054 whole entry, looked up): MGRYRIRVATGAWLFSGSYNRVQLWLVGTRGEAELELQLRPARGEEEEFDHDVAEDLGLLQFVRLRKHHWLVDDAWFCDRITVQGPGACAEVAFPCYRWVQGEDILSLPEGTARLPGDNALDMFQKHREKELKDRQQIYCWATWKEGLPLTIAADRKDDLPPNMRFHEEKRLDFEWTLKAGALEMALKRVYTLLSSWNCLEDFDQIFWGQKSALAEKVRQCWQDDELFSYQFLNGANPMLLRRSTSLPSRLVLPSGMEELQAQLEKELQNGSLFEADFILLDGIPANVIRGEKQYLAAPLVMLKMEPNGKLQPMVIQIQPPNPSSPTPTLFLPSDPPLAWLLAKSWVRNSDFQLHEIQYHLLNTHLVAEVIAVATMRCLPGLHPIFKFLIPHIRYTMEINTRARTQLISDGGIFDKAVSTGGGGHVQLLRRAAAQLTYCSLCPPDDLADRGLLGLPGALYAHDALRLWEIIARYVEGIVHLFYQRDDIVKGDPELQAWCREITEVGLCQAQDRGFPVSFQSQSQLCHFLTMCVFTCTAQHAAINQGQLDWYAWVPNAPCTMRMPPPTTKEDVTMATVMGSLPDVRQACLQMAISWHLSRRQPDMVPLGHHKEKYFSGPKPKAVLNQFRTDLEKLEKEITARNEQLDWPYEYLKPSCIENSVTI
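Purified human 12hLO (150 nM final) in 25 mM Hepes, 0.01% Triton X-100, pH 7.0 was preincubated 15 min at room temperature with compound. Then 40 uM arachidonic acid was added, 30 min. Hydroperoxide was read by Fe-XO absorbance ratio 573/405 nm.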
SW480 rerep: DNA re-replication induction in SW480 cells; SW480 DNA re-replication, Hoechst DNA content imaging, 48 h; Potency, µM (titrated, usually from 46.1 µM), for the others: at the highest dose re-replication activation, usual class: activators; AID 624297; hit rate 1.8% among 340,000; further: % of control where 0% means no effect; nearly all actives have a fitted effect of over 55% in size
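Readout is total intensity of Hoechst-stained nuclei, excited at 405 nm and collected at 500-530 nm. Compound treatment lasted 48 hr at 37 C in 5% CO2 before staining.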
PINK1 modulator: PINK1 expression modulation | AID 624263 | hit rate 0.2% among 410,000 | PINK1 immunofluorescence, high-content cytometry, 24 h | Potency, µM (titrated, usually from 76.6 µM), inactives show at the top dose activation (PINK1 increase), most hits filed as activators; active means well fitted activation curve with a large enough effect; inconclusive means small, poorly fitted or top-dose-only effect; cell line not stated here; further: % of control where 0% means no effect; nearly all actives have a fitted effect of over 65% in size
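PINK1 protein level read as immunofluorescence by microplate cytometer in a fixed, stained stable cell line after 24 h exposure to five compound concentrations, with CCCP as control.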
KB-3-1 tox: KB-3-1 parental cell cytotoxicity; AID 1347075; hit rate 1.4% among 400,000; Potency, µM (doses to about 46.1 µM), most hits filed as cytotoxic; KB-3-1 viability, CellTiter-Glo ATP luminescence, 72 h; further: on the % scale 0 is the no-effect control and ±100 the full control effect; nearly all actives have a fitted effect of over 60% in size
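Luminescent ATP read-out (CellTiter-Glo) measures survival of drug-naive KB-3-1 cells after 72 h compound exposure at 37 °C. Titration series was screened from lowest to highest concentration, with DMSO vehicle plates as background controls.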
KB-V1 cytotox: KB-V1 MDR subline cytotoxicity; AID 1347076; KB-V1 MDR cells viability, CellTiter-Glo, 72 h; Potency, µM (doses to about 46.1 µM), actives largely listed as cytotoxic; hit rate 3.4% among 400,000; further: on the % scale 0 is the no-effect control and ±100 the full control effect; nearly all actives have a fitted effect of over 60% in size
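Compound-treated KB-V1 multidrug-resistant cells, 72 h, 37 degrees C; viability by CellTiter-Glo. Fitted qHTS curves give the values.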
* = called active by the depositor; i = inactive; ? = inconclusive; · = no result given; [ ] = another dose, or the depositor's remark. Unless noted, the call rests on the fitted dose curve; in most records, active means well fitted curve in the direction sought with a large enough effect; inconclusive means small, poorly fitted or top-dose-only effect, or another doubt; inactive means no such curve, though single readings can be large; an effect the other way counts as inactive or inconclusive. Potency means the concentration at half of the fitted maximal effect.

SMILES | MCF10A rereplic | 12-LOX inh | SW480 rerep | PINK1 modulator | KB-3-1 tox | KB-V1 cytotox
Cc1ccc(-n2c(CNc3cccc(Cl)c3)n[nH]c2=S)cc1 | -5.8% | ? | -7.0% | 2.2% | i | ?
C#C[C@]1(O)CCC2C3CCC4=CC(=O)CC[C@@H]4C3CC[C@@]21C (stereo partly specified) | -3.9% | -2.1% | -6.3% | 3.4% | ? | 2.91µM*
Cc1cc(NC(=O)Cc2c(F)cccc2Cl)no1 | 7.31µM* | 2.2% | ? | -0.1%[38.3 µM] | i | i
O=C(Cc1cccs1)Nc1nc(-c2ccc(F)cc2F)cs1 | ? | -10.0% | ? | -0.5%[38.3 µM] | 23.1µM* | ?
Cc1ccc(N=Cc2cc(Cl)cc(Cl)c2O)nc1 | ? | ? | 18.4µM* | ? | i | i
CC(C)CN1C(=O)c2cccn2CC1C(=O)N1CCN(c2ncccn2)CC1 (stereo unspecified) | · | 27.1% | · | · | · | ·
NC1=C(Cl)C(=O)c2ccc(S(N)(=O)=O)cc2C1=O | 1.46µM* | -23.6% | 0.731µM* | -1.7% | ? | ?
O=C1CCCC2=C1C(c1cccc(O)c1)c1c(ccc3ncccc13)N2 (stereo unspecified) | 18.4µM* | ? | ? | 6.5% | i | i
O=C(COC(=O)/C=C/c1ccc([N+](=O)[O-])cc1)NCc1ccccc1 | 2.6% | 15.6% | -4.4% | 0.3% | i | i
CCc1ccc(-c2cc3c(=O)n(CC(=O)NCCN4CCCCC4C)nc(C)n3n2)cc1 (stereo unspecified) | ? | ? | 18.4µM* | -1.7% | ? | i
Cn1nnnc1Sc1ncnc2scc(-c3ccc(C#N)cc3)c12 | ? | 0.7% | 2.5% | -0.8% | ? | ?
COc1cc(/C=C/C(=O)OCC(=O)Nc2nnc(-c3ccccc3)o2)cc(OC)c1OC | ? | -1.0% | -4.0% | 0.2% | i | 11.6µM*
NC(=S)N/N=C/c1cccnc1 | -0.5% | · | -5.9% | · | · | ·
CC(=O)OC[C@H]1O[C@@H](n2ncc(=O)[nH]c2=O)[C@H](OC(C)=O)[C@@H]1OC(C)=O | -12.4% | -6.5%[22.9 µM] | ? | -0.7% | 3.26µM* | 8.2µM*
c1ccc2c(N3CCC3)nc(-c3ccncc3)nc2c1 | · | 36.7% | · | · | · | ·
CCOc1cccc2cc(-c3cc(=O)oc4cc(O)ccc34)c(=O)oc12 | · | 17.4% | · | · | · | ·
Cc1cc(C(=O)CCl)c(C)n1-c1ccon1 | ? | -13.6% | 11.6µM* | -0.7% | ? | ?
N#Cc1ccc(-c2cccs2)nc1SCc1cccnc1 | 0.411µM* | ? | 0.731µM* | 12.4% | ? | ?
Cc1ccccc1-n1nnnc1SCC(=O)N(Cc1ccco1)C1=CCCCC1 | · | 8.91µM* | · | · | · | ·
N#Cc1nc(Cc2cccc3ccccc23)oc1N1CCCC1 | · | -32.1% | · | · | · | ·
Fc1ccc(-c2cnc([C@@H]3COCCN3Cc3cnc4ccccc4c3)[nH]2)c(F)c1 | · | 16.1%[176 µM] | · | · | · | ·
COc1ccc(C(C)=O)c(OCc2ccccc2C#N)c1 | · | 22.3% | · | · | · | ·
O=C(C1CCCN(Cc2ccccc2Cl)C1)N1CCCCC1 (stereo unspecified) | -0.8% | ? | -4.6% | 2.4% | i | i
COc1ccc(-c2ccc(CCC(=O)Nc3ccc(OC)c(Cl)c3)o2)cc1 | · | -62.9% | · | · | · | ·
CCCCc1c(-c2cccc(F)c2)ncn1CCc1ccccc1OC | · | ? | · | -1.3% | ? | 11.6µM*
SMILES | MCF10A rereplic | 12-LOX inh | SW480 rerep | PINK1 modulator | KB-3-1 tox | KB-V1 cytotox
CCOC(=O)c1ccccc1NC(=O)CSc1nc2ccccc2c(=O)n1CCCN1CCOCC1 | 13µM* | 2.6% | ? | 6.7% | i | i
CS(=O)(=O)c1nc(-c2ccccc2)cc(C(F)(F)F)n1 | 2.59µM* | -3.4% | ? | -1.2% | ? | ?
O=[N+]([O-])c1ccc(Oc2cccc3cccnc23)c([N+](=O)[O-])c1 | 20.6µM* | ? | ? | 5.9% | i | 20.6µM*
Cc1ccc(Cl)cc1NC(=O)CC(O)(C(F)(F)F)C(F)(F)F | 26.6% | -9.3% | 18.4µM* | · | ? | 20.6µM*
Cc1ccc(Nc2cc(C(=O)N3CCOCC3)c3ccccc3n2)cc1C | · | 4.0% | · | · | · | ·
COC(=O)C1=CN(C(C)c2ccccc2)C=C(C(=O)OC)C1c1cc(OC)c(OC)c(OC)c1 (stereo unspecified) | ? | -26.4% | 20.6µM* | 3.8% | i | i
CC(C)C(=O)Nc1cccc(NC(=O)Nc2ccc(Cl)cc2)c1 | · | 38.6% | · | · | · | ·
Cc1nc(SCc2ccc(Br)cc2)[nH]c(=O)c1C | 7.31µM* | 3.1% | -5.0% | 4.5% | i | i
COc1ccccc1N=C(C)C1=C(O)CC(c2ccccc2)CC1=O (stereo unspecified) | ? | -8.6% | 2.06µM* | 1.3% | ? | 1.46µM*
CC(C)C(NC(=O)Nc1ccc(F)cc1)C(=O)N(C)C (stereo unspecified) | · | 49.0% | · | · | · | ·
O=C(C[n+]1ccccc1)c1ccc(-c2ccccc2)cc1 | 15.1% | -0.8% | 4.6% | 0.3% | i | i
O=C1NC(=Nc2ccccc2Cl)S/C1=C\c1cc([N+](=O)[O-])ccc1O | ? | 31.6µM* | 1.3% | 2.4% | i | i
Cc1ccc(NC(=O)Cn2c(-c3cnccn3)nc(C)c(C)c2=O)cc1Cl | · | 20.5% | · | · | · | ·
O=C(CCS(=O)(=O)c1ccccc1)OCc1ccc([N+](=O)[O-])cc1 | 0.0% | -9.9% | 1.5% | 0.6% | i | i
Cc1ccc(NC(=O)CSc2nc3ccc(Nc4nc(N5CCOCC5)nc(N5CCOCC5)n4)cc3s2)cc1 | 5.8µM* | -8.2% | ? | -0.7% | ? | ?
COC(=O)c1c(F)c(F)c(N2CCOCC2)c(F)c1F | 26.1% | 2.3% | -8.3% | ? | i | i
COc1ccc(CC(=O)N/N=C(\C)c2cccnc2)cc1OC | 3.8% | 443.0% | 4.2% | 0.8% | i | i
CCOc1ccc(-c2noc(-c3ccncc3)n2)cc1OCC | 4.6% | 0.0% | -14.5% | 9.1% | i | i
Cc1cc(C)c(S(=O)(=O)N2CCCC2c2nc3ccccc3[nH]2)c(C)c1 (stereo unspecified) | · | 12.8% | · | · | · | ·
CCOC(=O)c1cnc(-n2nc(C)cc2C)nc1N(CC)CC | -1.1% | ? | ? | 4.4%[38.3 µM] | i | 1.64µM*
COc1ccc(N(Cc2ccccc2)S(=O)(=O)c2cccc(C(=O)Nc3ccccn3)c2)cc1 | ? | 200.6% | 13.4% | 0.7% | ? | 3.66µM*
Cc1nc2cc(NC(=O)CNC(=O)c3ccco3)ccc2o1 | · | -11.3% | · | · | · | ·
Cc1c(Cl)sn(-c2ccc(Cl)cc2)c1=O | 3.26µM* | 4.47µM* | 1.84µM* | 4.1% | 16.4µM* | ?
COc1ccc(C#Cc2ccc3c(=O)c4ccccc4n(C)c3c2)cc1 | ? | · | ? | 7.3% | i | i
